Source: PubChem (Broad Institute)
PglD inh: C. jejuni PglD acetyltransferase inhibitors, primary screen, biochemical, DTNB colorimetric, single point; actives 0.098% (n = 360,000); AID 602405, 2012; purified PglD enzyme, DTNB colorimetric CoA detection; UDP-N-acetylbacillosamine N-acetyltransferase PglD (Campylobacter jejuni); inhibition, % at 12.5 µM; in the data active = inhibition above about 16%, passing the limit was not always enough
ARNT-TACC3 inh: disruptors of ARNT/TACC3 protein interaction, primary screen, biochemical, AlphaScreen, single concentration; Transforming acidic coiled-coil-containing protein 3 (Homo sapiens), Q9Y6A5; AlphaScreen His-ARNT PAS-B/GST-TACC3 binding, luminescence; TACC3 fragment carries E629A point mutation; inhibition, % at 9.99 µM; actives 0.66% (n = 390,000);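 active = mean inhibition of replicates at least 50% and at least half of replicates each reaching 50%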;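 note: 0% = complete ARNT plus TACC3 wells and 100% = ARNT alone without TACC3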
Statin myotox sup: suppressors of statin myotoxicity in C2C12 myotubes, primary screen, cell-based, single point, plate reader. C2C12 myotubes + simvastatin, ATP luminescence, 48 h; scaled: DMSO 0, geranylgeraniol control 100. rescue of ATP level, % at 7.49 µM. actives 0.78% (n = 330,000);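 active = mean ATP rescue above about 67%, or every replicate alone reaching that limit, limit read from the data, passing the limit was not always enough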;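 note: myotubes were challenged with 10 µM simvastatin during compound exposure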
F508del corr: F508del CFTR correction, initial screen, CFBE line, single point. AID 720511, 2013. CFBE cells, YFP halide quenching; stimulated with forskolin plus potentiator P3; % fluorescence drop versus neutral controls. actives 0.36% (n = 350,000). activity (quench increase), % at 7.58 µM;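 active = mean added fluorescence quench of at least 8% versus neutral control, with both replicates also reaching 8%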;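 note: cells transiently co-express mutant CFTR-F508del with the halide-sensitive YFP; corrector assay measuring rescue of mutant channel to the surface after 24 h compound exposure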
Numbers without * were called inactive; nt = no result given. A selection: hits, their analogues and other compounds. The true share with any hit is near 1.4%.

SMILES | PglD inh | ARNT-TACC3 inh | Statin myotox sup | F508del corr
CN(Cc1ccccc1)C(=O)c1cc2ccccc2o1 | nt | -3 | nt | 2
O=C(c1cnccn1)N1CC(=O)N2[C@@H](CO)[C@H](c3ccc(-c4ccccc4)cc3)[C@@H]2C1 | nt | nt | nt | -1
CC(=O)N(CCc1ccccc1)Cc1cc2cc(C)ccc2[nH]c1=O | 6 | -4 | 12 | -7
CCSC1=C(C#N)C(c2ccc(C)s2)CC(=O)N1 (configuration not stated) | 1 | -1 | 2 | 0
C[C@@H]1CCCCO[C@H](CN(C)C(=O)Nc2cccc3ccccc23)[C@H](C)CN([C@@H](C)CO)C(=O)c2cc(NS(=O)(=O)c3ccc(Cl)cc3)ccc2O1 | -3 | 8 | 192* | -1
C[C@@H]1CCCCO[C@@H](CN(C)C(=O)Nc2cccc3ccccc23)[C@H](C)CN([C@@H](C)CO)C(=O)c2cc(NS(=O)(=O)c3ccc(Cl)cc3)ccc2O1 | 3 | 10 | 137* | 4
Cc1cc(C)cc(NC(=O)Cn2nnc(C(=O)NCc3ccc(F)cc3)c2N)c1 | 2 | 19 | 120* | -1
Cc1cc(Cl)c(S(=O)(=O)N2CC(C)OC(C)C2)cc1OCC(N)=O (configuration not stated) | 1 | -15 | 135* | nt
CCOC(=O)c1[nH]c2ccc(C)cc2c1NC(=O)CN1CCCCC1 | 2 | 5 | 6 | nt
NS(=O)(=O)c1ccc(-n2ncc3c(=O)[nH]c(SCC(=O)Nc4nccs4)nc32)cc1 | -5 | 3 | -6 | 8.1*
O=C(Nc1nnc(-c2ccccc2)o1)C1CCCN1S(=O)(=O)c1cccs1 (configuration not stated) | 1 | 45* | 10 | -2
COc1ccc(NC(=O)Nc2ccc3c(c2)C(=O)N([C@@H](C)CO)C[C@@H](C)[C@@H](CN(C)Cc2ccc(Cl)c(Cl)c2)OCCCC[C@@H](C)O3)cc1 | 0 | 7 | nt | 1
Cc1cccc(C)c1NC(=O)CSc1nnc(-c2ccco2)c(-c2ccco2)n1 | 0 | 57* | 28 | nt
COc1cc2c(cc1OC)CN1CCc3cc(OC)c(OC)cc3C1C2 (configuration not stated) | -6 | nt | -4 | -2
O=C(N[C@@H]1CC[C@H](CC(=O)N2CCc3ccccc3C2)O[C@@H]1CO)C1CCOCC1 | -1 | 9 | 2 | -1
S=C(Nc1ccccc1)N1CCOCC1 | nt | -5 | nt | 0
COCC(=O)Nc1ccc2c(c1)C(=O)N(C)[C@@H]1CC[C@@H](CC(=O)NCC3CCCCC3)O[C@H]1CO2 | 2 | -6 | -26 | 1
C[C@@H]1CN([C@H](C)CO)C(=O)c2cccc(NC(=O)c3ccc(-c4nccs4)cc3)c2O[C@@H]1CN(C)C(=O)Nc1ccc(F)cc1 | -1 | 3 | 87* | 1
CN1CCN(C(=O)C[C@@H]2CC[C@H]3[C@H](COc4ccc(NC(=O)C5CCOCC5)cc4C(=O)N3C)O2)CC1 | 5 | -7 | -3 | nt
Cc1cccc(OCC(=O)Nc2cc(C)ccc2O)c1 | 7 | -6 | 113* | nt
COc1cnc(SCc2c(Cl)cccc2Cl)nc1Cl | 0 | 3 | 88* | -1
COc1ccc(/C=N/NC(=O)Cn2nc([N+](=O)[O-])cc2C)c(OC)c1OC | nt | -4 | nt | 0
Cn1cccc1/C=C1\SC(=Nc2cccc(O)c2)NC1=O | -13 | 3 | -10 | 9.1*
COc1ccc(CN(CCC#N)C(=S)NC(=O)c2ccccc2)cc1 | -1 | 12 | 114* | nt
COc1cc([N+](=O)[O-])cc(/C=N/NC(=O)Cn2nc(C)cc2C)c1O | nt | 63* | 13 | 0
SMILES | PglD inh | ARNT-TACC3 inh | Statin myotox sup | F508del corr
CCOC(=O)CSC1=C(C#N)C(c2ccc(C)s2)CC(=O)N1 (configuration not stated) | -4 | -1 | 3 | 8.6*
O=C(O)c1c[nH]c2ccc(S(=O)(=O)N3CCN(c4ccc(F)cc4)CC3)cc2c1=O | 0 | 5 | -19 | 0
CCN1CCCC1CNC(=O)c1c(O)c2c([nH]c1=O)CCCC2 (configuration not stated) | 4 | nt | 119* | nt
NC1C=CC=C(C(=O)O)C1 (configuration not stated) | 2 | 0 | 7 | -3
COc1cc(C2CC(=O)NC(SCC(=O)Nc3ccccc3C)=C2C#N)ccc1O (configuration not stated) | 0 | 68* | nt | nt
O=C(c1cccc([N+](=O)[O-])c1)c1ccccn1 | nt | 0 | nt | 2
O=C1NC(=Nc2ccc(O)cc2)S/C1=C/c1ccco1 | -2 | -4 | 9 | 11*
S=C(N/N=C/c1ccccc1)N1CCOCC1 | 3 | 46* | nt | nt
CC(=NNc1nc2ccccc2o1)c1ncccn1 | nt | 62* | -74 | -12
Cc1cc(Cl)c(S(=O)(=O)N2CCSCC2)cc1OCC(N)=O | 2 | 12 | -6 | nt
CN(C)CCCNc1nc(-c2ccccc2)nc2ccccc12 | -1 | -2 | 0 | 0
O=c1ccc2c(-c3ccccc3)c3ccc(O)cc3oc-2c1 | 6 | -3 | 15 | 58*
Cc1ccc(-c2[nH][nH]c(=O)c(=O)c2N=Nc2ccccc2)cc1 | 0 | -2 | 211* | 0
O=C(Nc1ccccc1F)N1CCCCN2[C@H](C1)[C@@H](c1ccc(C#Cc3cccnc3)cc1)[C@@H]2CO | 0 | -10 | -28 | -1
COc1cccc(NC(=O)C[C@@H]2CC[C@@H]3[C@@H](COc4ccc(NC(=O)C5CCCC5)cc4C(=O)N3C)O2)c1 | nt | nt | nt | -2
COc1ccc(S(=O)(=O)N[C@@H]2CC[C@@H](CC(=O)O)O[C@H]2CO)cc1 | 2 | -21 | 11 | -1
CC(C)C(=O)NNC(=O)c1ccccn1 | nt | 51* | nt | 0
C[C@H](CO)N1C[C@H](C)[C@@H](CN(C)S(=O)(=O)c2cccs2)OCCCC[C@H](C)Oc2ccc(NS(=O)(=O)c3cn(C)cn3)cc2C1=O | -1 | -2 | nt | 0
C[C@H]1CN([C@@H](C)CO)C(=O)c2cccc(NS(=O)(=O)c3cccs3)c2O[C@@H]1CN(C)C(=O)Nc1ccc(C(F)(F)F)cc1 | 2 | 5 | 86* | -3
Cc1cccc(NC(=O)NNC(=O)c2ccccn2)c1 | -3 | 48* | 2 | 4
CC(=NNc1nc2ccccc2o1)c1cc2ccccc2cn1 | nt | 5 | nt | 2
Cc1ccc(CNC(=O)CNS(=O)(=O)c2cccc3nsnc23)cc1 | 2 | -7 | 101* | nt
CC(C)NC(=O)Nc1ccc2c(c1)C(=O)N([C@@H](C)CO)C[C@H](C)[C@@H](CN(C)Cc1ccc(Oc3ccccc3)cc1)O2 | -3 | 1 | -2 | -3
NC(=O)c1cc(Cl)ccc1OCC(=O)NC1CC1 | -7 | -8 | -11 | 9.0*
CC(O)CNc1ncnc2nc[nH]c12 (configuration not stated) | -2 | -22 | -10 | nt
CC(C)(C)[S@@](=O)N1Cc2cc(C(=O)NCCc3ccncc3)nc(-c3cccc(-c4ccncc4)c3)c2[C@H]1CCO | -2 | 10 | -9 | -3
